Results from the supplement of paper PMC11732987, “Enantioselective OTUD7B fragment discovery through chemoproteomics screening and high-throughput optimisation” (Communications Chemistry, 2025).

Legend:
Assay in all cases: log2 ratio of Biotin-Ahx-Ub-VS probe labelling (fragment/DMSO); higher = less target engagement (more negative = stronger competition), active = hit call of the paper (q ≤ 0.05, log2 ratio ≤ -1)
Conditions in all cases: compound concentration: 200 uM; treatment time: 3 h
USP34 = USP34 (UniProt Q70CQ2)
USP34, sequence (Q70CQ2 whole entry, the tested form may be a part): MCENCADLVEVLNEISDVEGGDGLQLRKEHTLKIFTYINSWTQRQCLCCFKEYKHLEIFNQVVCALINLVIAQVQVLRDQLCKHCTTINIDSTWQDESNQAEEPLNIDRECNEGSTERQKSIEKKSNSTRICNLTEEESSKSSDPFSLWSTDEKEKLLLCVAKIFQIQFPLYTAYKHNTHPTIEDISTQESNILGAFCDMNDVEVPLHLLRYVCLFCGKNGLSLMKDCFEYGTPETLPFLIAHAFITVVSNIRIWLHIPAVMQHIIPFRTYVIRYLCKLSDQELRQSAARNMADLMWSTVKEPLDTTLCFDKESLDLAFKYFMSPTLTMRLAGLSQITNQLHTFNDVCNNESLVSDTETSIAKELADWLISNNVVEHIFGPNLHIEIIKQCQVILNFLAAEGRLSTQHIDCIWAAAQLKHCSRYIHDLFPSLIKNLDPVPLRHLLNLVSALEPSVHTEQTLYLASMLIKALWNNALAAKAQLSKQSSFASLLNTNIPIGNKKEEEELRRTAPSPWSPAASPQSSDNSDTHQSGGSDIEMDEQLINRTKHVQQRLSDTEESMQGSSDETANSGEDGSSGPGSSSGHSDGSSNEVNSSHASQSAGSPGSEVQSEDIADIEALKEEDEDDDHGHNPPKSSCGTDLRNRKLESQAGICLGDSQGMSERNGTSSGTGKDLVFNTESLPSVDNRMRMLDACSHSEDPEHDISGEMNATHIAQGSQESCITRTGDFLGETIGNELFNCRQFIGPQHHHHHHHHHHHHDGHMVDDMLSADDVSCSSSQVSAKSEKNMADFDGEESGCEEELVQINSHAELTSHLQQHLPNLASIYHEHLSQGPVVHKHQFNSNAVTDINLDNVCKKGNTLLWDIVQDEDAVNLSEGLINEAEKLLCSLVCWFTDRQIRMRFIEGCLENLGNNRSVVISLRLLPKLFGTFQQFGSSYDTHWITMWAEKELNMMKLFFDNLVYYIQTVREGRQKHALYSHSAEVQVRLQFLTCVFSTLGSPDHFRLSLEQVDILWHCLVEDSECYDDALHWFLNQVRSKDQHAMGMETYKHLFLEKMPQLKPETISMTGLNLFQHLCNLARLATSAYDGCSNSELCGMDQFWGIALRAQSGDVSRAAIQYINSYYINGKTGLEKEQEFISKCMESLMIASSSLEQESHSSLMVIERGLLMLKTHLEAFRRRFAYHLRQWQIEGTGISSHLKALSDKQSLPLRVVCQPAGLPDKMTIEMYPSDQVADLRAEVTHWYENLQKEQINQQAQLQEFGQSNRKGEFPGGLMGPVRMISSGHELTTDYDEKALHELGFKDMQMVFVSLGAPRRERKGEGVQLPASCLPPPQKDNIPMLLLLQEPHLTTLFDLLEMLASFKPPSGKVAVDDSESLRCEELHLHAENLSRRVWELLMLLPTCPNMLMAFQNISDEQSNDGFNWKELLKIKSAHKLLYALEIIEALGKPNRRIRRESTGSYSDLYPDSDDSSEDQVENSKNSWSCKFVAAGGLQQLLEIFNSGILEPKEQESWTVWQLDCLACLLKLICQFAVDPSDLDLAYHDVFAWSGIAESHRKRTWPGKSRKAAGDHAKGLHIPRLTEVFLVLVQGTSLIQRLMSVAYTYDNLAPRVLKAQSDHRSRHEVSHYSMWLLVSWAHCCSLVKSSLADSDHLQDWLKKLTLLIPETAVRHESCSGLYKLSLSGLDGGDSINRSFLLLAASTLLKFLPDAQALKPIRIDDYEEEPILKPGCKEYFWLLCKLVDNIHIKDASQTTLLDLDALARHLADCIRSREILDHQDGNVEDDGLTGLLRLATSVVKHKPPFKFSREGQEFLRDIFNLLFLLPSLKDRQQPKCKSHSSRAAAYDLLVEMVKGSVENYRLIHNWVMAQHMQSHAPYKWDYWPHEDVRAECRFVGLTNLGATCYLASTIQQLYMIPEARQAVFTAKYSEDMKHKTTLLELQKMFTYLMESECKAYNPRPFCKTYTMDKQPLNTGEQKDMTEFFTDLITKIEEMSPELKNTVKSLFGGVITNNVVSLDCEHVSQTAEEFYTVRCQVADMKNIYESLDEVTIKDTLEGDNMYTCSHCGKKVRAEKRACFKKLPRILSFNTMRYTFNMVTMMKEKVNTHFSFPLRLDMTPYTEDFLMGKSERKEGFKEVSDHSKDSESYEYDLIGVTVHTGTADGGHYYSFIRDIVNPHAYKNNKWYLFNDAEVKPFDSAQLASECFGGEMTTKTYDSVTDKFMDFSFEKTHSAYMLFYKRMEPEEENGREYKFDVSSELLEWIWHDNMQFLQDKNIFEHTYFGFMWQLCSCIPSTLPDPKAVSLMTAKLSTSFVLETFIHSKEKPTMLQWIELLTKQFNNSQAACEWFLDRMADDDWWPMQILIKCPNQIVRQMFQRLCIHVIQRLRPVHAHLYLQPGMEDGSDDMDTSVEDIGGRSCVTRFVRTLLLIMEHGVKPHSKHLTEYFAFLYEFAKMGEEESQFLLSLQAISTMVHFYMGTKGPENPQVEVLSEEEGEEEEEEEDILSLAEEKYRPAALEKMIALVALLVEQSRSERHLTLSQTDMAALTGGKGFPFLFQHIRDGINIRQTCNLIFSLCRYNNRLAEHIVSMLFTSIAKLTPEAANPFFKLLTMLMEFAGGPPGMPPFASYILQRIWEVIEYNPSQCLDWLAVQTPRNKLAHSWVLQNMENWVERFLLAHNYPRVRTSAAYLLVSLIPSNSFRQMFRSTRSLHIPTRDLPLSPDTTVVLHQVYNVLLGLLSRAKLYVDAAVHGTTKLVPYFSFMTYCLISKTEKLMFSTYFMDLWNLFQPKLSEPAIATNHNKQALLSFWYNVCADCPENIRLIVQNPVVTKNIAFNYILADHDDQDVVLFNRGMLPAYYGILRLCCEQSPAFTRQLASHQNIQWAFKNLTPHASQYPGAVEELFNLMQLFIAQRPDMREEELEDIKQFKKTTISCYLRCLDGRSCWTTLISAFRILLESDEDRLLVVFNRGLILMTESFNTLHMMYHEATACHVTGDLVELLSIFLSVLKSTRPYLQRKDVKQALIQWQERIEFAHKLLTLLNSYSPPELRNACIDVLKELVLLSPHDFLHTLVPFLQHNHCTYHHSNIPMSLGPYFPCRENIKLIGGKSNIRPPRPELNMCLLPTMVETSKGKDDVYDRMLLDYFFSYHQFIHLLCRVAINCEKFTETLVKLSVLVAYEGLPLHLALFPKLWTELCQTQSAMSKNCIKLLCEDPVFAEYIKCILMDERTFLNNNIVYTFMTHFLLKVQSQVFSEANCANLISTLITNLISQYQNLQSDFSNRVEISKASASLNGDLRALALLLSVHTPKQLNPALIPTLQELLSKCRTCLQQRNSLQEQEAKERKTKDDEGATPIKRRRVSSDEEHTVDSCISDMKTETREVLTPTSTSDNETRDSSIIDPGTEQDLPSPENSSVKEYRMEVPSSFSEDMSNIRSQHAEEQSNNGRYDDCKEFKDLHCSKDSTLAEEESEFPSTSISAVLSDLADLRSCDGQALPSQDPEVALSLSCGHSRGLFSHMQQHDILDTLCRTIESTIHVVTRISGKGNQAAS
Procedure, shortened: (§1)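 HEK293T lysate (495 µg per sample, in Tris/CHAPS/IGEPAL buffer with protease inhibitors) was exposed in triplicate for 3 h to fragment at 200 µM or to vehicle, then to Biotin-Ahx-Ub-VS at 0.5 µM final for 1 h. Labelled DUBs were enriched on NeutrAvidin, digested with LysC and trypsin, and analysed by diaPASEF LC-MS/MS. Spectronaut label-free quantities were normalised to the global median, and values are average log2 ratios of fragment over vehicle from an unpaired t-test. Only proteins with ≥2 unique peptides were used.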

USP36 = biological target: T1, USP36 (UniProt Q9P275)
T1 sequence (whole entry): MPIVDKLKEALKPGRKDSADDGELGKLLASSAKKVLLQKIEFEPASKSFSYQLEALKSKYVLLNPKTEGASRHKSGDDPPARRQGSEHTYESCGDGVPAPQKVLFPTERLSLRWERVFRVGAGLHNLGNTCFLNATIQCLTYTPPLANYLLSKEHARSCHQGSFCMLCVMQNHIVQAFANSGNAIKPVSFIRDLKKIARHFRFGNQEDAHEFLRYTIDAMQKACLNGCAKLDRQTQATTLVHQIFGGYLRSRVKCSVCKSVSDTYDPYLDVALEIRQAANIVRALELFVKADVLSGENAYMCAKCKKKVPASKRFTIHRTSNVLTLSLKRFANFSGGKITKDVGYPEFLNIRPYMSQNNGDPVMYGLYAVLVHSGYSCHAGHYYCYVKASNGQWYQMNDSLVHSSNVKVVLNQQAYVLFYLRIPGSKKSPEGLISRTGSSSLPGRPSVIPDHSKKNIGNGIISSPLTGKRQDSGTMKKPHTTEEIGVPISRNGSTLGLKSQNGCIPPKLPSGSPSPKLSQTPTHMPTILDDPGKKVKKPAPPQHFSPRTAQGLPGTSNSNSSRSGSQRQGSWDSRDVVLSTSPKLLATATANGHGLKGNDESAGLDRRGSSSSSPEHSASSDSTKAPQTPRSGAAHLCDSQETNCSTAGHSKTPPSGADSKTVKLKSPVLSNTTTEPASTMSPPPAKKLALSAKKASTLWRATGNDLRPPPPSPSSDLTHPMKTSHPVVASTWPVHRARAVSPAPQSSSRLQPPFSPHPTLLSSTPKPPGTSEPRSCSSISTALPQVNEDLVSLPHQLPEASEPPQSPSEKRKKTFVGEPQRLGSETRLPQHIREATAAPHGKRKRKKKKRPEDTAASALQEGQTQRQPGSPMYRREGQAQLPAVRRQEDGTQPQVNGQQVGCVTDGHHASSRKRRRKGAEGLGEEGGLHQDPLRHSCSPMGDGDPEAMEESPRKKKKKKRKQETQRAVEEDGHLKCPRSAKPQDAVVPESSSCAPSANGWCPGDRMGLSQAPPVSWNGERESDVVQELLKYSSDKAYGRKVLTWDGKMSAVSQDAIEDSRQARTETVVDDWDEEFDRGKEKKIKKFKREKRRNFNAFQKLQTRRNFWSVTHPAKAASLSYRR
Procedure, shortened: as §1

USP38 = biological target: T2, USP38 (UniProt Q8NB14)
T2 sequence (whole entry): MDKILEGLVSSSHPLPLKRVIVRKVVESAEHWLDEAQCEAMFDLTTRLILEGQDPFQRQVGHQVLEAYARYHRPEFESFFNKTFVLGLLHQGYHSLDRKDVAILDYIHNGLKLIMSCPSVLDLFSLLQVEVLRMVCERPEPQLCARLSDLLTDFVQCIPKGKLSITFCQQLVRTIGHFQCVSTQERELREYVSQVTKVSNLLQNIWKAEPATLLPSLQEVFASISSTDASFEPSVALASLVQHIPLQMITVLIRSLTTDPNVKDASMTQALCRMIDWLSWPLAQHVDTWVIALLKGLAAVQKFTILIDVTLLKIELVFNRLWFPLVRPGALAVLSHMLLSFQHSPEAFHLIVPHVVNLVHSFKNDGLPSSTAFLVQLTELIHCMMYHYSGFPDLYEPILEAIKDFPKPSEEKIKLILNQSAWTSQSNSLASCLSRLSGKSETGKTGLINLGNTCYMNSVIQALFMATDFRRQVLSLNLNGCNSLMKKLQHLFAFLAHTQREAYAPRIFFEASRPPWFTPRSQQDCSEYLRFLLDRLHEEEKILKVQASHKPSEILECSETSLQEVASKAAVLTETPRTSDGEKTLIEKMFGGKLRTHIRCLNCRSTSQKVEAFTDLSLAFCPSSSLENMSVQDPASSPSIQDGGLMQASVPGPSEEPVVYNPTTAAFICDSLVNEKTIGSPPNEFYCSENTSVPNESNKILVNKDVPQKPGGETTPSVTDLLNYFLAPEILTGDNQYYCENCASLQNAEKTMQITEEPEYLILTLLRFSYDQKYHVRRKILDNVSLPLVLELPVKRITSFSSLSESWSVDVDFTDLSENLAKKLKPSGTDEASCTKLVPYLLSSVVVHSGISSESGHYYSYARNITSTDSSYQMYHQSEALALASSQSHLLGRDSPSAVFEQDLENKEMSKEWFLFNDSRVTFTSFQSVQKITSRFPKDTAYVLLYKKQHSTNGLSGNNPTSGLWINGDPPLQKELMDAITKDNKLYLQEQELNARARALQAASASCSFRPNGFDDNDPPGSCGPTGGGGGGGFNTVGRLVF
Procedure, shortened: as §1

USP39 = biological target: T3, USP39 (UniProt Q53GS9)
T3 sequence (whole entry): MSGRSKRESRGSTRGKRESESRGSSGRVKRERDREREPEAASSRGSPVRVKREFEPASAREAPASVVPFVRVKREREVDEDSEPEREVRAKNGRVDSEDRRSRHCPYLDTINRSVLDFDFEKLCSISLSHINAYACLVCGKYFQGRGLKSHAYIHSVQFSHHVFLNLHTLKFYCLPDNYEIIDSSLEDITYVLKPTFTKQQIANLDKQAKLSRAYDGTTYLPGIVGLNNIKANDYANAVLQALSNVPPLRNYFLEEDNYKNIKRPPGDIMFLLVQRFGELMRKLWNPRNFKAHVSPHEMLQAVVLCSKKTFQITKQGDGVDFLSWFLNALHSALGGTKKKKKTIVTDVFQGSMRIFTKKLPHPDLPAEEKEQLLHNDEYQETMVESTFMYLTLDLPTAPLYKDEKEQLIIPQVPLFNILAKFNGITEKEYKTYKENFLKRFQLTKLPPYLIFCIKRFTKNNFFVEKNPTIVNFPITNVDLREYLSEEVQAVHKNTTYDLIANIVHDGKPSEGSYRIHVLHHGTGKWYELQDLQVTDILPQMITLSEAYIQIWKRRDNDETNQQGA
Procedure, shortened: as §1

USP4 = biological target: T4, USP4 (UniProt Q13107)
T4 sequence (whole entry): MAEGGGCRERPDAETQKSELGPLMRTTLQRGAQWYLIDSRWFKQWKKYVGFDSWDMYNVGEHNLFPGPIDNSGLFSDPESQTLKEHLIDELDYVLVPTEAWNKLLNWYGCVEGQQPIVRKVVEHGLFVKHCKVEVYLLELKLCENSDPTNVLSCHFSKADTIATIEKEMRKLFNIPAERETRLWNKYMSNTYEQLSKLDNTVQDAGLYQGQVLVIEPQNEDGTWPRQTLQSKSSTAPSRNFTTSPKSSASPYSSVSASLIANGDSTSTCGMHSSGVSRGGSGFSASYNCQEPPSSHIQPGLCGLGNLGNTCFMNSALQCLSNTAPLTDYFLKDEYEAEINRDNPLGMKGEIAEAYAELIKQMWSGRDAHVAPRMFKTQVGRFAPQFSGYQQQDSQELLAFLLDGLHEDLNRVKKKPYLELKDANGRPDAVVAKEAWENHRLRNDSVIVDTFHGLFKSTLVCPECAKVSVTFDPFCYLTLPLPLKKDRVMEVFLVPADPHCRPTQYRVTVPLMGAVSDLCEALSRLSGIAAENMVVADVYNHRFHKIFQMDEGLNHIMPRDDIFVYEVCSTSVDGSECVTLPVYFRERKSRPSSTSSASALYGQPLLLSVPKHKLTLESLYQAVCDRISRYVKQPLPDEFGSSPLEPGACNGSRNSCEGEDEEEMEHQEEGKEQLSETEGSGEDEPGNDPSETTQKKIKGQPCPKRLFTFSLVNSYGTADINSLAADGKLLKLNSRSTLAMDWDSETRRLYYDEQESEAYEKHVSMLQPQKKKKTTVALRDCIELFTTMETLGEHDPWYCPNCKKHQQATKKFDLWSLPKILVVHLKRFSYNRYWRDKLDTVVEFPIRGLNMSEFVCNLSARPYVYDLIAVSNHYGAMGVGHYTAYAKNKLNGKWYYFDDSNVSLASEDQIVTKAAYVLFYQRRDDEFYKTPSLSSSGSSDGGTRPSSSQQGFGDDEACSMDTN
Procedure, shortened: as §1

Measured: log2 ratio of Biotin-Ahx-Ub-VS probe labelling

O=C(CCl)NCc1noc(C2CC2)n1
inactive: USP34 -0.18 | USP36 -0.144 | USP38 -0.0158 | USP39 0.182 | USP4 0.00316
